57 compounds from PMC4336329 (PLoS ONE, 2015) can be followed below.

Hit rate of the full screen: of about 310,000 compounds, about 14,000 (4.5%) showed an effect of 50% or more. The effect is printed as a negative number. Only a selection was taken, and strong results are over-represented in it overall.
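Also: peak tail current of the secondary pulse compared with the same well before compound.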

human ether-à-go-go-related gene (hERG) potassium channel, sequence (Q12809 whole entry, looked up): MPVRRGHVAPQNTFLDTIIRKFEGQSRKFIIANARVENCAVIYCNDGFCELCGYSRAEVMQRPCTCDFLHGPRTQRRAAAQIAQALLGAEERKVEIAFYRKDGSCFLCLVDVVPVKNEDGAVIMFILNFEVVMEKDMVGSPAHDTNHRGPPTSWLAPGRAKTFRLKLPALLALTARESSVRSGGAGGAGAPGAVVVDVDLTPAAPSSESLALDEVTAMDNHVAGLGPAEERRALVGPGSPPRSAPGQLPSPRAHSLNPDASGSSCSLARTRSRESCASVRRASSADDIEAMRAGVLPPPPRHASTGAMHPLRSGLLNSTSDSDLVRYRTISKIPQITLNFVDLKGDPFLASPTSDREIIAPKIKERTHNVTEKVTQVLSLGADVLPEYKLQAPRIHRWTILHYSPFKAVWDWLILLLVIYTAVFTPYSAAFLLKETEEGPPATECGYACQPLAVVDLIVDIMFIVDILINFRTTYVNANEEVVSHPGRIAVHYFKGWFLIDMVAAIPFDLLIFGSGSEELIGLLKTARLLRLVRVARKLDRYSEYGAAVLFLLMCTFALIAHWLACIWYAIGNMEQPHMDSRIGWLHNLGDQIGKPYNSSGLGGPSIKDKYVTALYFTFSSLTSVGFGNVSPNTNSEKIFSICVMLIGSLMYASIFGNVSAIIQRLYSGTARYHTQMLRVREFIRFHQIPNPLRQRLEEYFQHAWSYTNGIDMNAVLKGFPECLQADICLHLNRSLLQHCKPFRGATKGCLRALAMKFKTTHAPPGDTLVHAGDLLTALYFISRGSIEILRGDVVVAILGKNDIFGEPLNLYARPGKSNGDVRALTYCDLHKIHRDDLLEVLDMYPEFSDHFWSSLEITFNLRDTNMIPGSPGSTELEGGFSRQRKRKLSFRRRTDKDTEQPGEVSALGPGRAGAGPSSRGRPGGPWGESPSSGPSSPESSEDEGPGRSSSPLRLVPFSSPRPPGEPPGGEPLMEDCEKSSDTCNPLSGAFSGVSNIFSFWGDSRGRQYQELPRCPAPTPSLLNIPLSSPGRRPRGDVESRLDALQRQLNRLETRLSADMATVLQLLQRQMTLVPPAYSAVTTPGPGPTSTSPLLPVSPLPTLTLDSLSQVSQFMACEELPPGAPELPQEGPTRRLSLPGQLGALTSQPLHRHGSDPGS

The assay addresses human ether-à-go-go-related gene (hERG) potassium channel (human, UniProt Q12809). Briefly: primary screen, population patch clamp on CHO cells stably expressing hERG; higher = less effect of the substance.
In the case of `Nc1nc(NC(=O)/C=C/c2ccccc2)nn1-c1ccccc1`, the “hERG current change (%, negative = inhibition) at 10uM” value is recorded as -32.6%.

As to `Cc1ccc(NC(=O)N2CCC(NC(=O)c3ccco3)CC2)cc1`, the “hERG current change (%, negative = inhibition) at 10uM” value is given as 4.55%.

As to `Fc1cccc(Cl)c1-c1nnc2ccc3ccccc3n12`, the “hERG current change (%, negative = inhibition) at 10uM” value was determined as 10.3%.

In the case of `CCCCCCCN1CCN=C1N(C)C`, the “hERG current change (%, negative = inhibition) at 10uM” value is recorded as -67.7%.

Take `CN(CC1CCCN(CCc2cccc(C(F)(F)F)c2)C1)C(=O)c1ccco1` (stereo not drawn): the “hERG current change (%, negative = inhibition) at 10uM” value is listed as -69.2%.

For the compound `CC(C)OCCCNC(=S)N1CCC(C(=O)c2ccc3c(c2)OCCO3)CC1`, the “hERG current change (%, negative = inhibition) at 10uM” value is given as -22.9%.

Turning to `Cc1noc(C)c1COc1ccc(C(=O)OCC(=O)N2CC3(C)CC2CC(C)(C)C3)cc1` (stereo not drawn), the “hERG current change (%, negative = inhibition) at 10uM” value turned out to be -6.44%.

Turning to `CC1=C[C@H]2OC(=O)[C@@H](C)[C@H]2C[C@@H]2[C@H]1C[C@@H](O)[C@@]2(C)O`, the “hERG current change (%, negative = inhibition) at 10uM” value was 6.22%.

As for `CCCCC(CC(O)COCCC)C(=O)NN` (stereo not drawn), the “hERG current change (%, negative = inhibition) at 10uM” value worked out at 16.1%.

In the case of `OCCC1CN(Cc2ccc(Oc3ncccn3)cc2)CCN1C1CCCCC1` (stereo not drawn), the “hERG current change (%, negative = inhibition) at 10uM” value amounted to -7.34%.

In the case of `COc1ccc(/C=N/N=C2/NC(=O)C(CC(=O)O)S2)cc1OCc1ccc(Cl)cc1` (stereo not drawn), the “hERG current change (%, negative = inhibition) at 10uM” value came to -1.97%.

Consider `O=C(c1ccc(F)c(S(=O)(=O)N2CCOCC2)c1)N1CCN(c2ncccn2)CC1`, for which the “hERG current change (%, negative = inhibition) at 10uM” value is on record as -4.06%.

As to `CCCn1c(N2CCN(C(=O)Nc3ccccc3)CC2)nc2ccccc21`, the “hERG current change (%, negative = inhibition) at 10uM” value is recorded as -35.9%.

As for `Cc1ccc(C)c(-n2cc(CN3CCCN(C=O)CC3)c(-c3ccccc3)n2)c1`, the “hERG current change (%, negative = inhibition) at 10uM” value stood at -31.9%.

Turning to `CC(C)C(c1nnnn1Cc1ccccc1)N1CCN(Cc2ccco2)CC1.Cl` (stereo not drawn), the “hERG current change (%, negative = inhibition) at 10uM” value is listed as -32.1%.

Take `CCN(CC)c1ccc(NC(=O)Nc2cccc3ccccc23)cc1`: the “hERG current change (%, negative = inhibition) at 10uM” value is 7.7%.

As for `N#C/C(=C/c1cc[nH]c1)C(N)=S`, the “hERG current change (%, negative = inhibition) at 10uM” value worked out at 14.2%.

In the case of `CCOC(=O)C1CCN(C(=O)CS(=O)Cc2nc(-c3ccc(C)cc3)oc2C)CC1` (stereo not drawn), the “hERG current change (%, negative = inhibition) at 10uM” value was -0.626%.

Regarding `CC(=O)c1ccccc1NS(=O)(=O)c1c(C)nn(-c2ccccc2)c1C`, the “hERG current change (%, negative = inhibition) at 10uM” value is on record as 3.03%.

For `CCOC(=O)CNS(=O)(=O)c1cc(-c2nn(C)c(=O)c3ccccc23)ccc1C`, the “hERG current change (%, negative = inhibition) at 10uM” value was -52.8%.

As to `O=C(N/N=C/c1ccco1)c1cc(-c2cccc3ccccc23)n[nH]1`, the “hERG current change (%, negative = inhibition) at 10uM” value is reported as 7.01%.

On to `COc1ccc(C(=O)N/C(=C\c2ccc3c(c2)OCO3)C(=O)N2CCOCC2)cc1`, for which the “hERG current change (%, negative = inhibition) at 10uM” value is recorded as 19.6%.

For the compound `Cc1cccc(N(CC(=O)NCCC2=CCCCC2)S(C)(=O)=O)c1C`, the “hERG current change (%, negative = inhibition) at 10uM” value is given as -22.8%.

Consider `O=C(Cc1ccccc1)NCCc1c[nH]c2ccccc12.O=C(O)C(=O)O`, for which the “hERG current change (%, negative = inhibition) at 10uM” value was determined as 16.4%.

Regarding `COc1ccc(CCNCc2ccncc2)cc1.O=C(O)C(=O)O`, the “hERG current change (%, negative = inhibition) at 10uM” value is given as -13.7%.

Take `O=C(CNC(=O)c1ccc2c(c1)OCO2)N/N=C/c1cc(Br)ccc1O`: the “hERG current change (%, negative = inhibition) at 10uM” value was 20.1%.

In the case of `CCN1CCN(c2nc3c(c(=O)n(C)c(=O)n3C)n2CCSc2ncccn2)CC1`, the “hERG current change (%, negative = inhibition) at 10uM” value was 3.51%.

Turning to `CCOC(=O)c1[nH]c2ccc(Br)cc2c1NC(=O)CCN1CCC(C(=O)OCC)CC1`, the “hERG current change (%, negative = inhibition) at 10uM” value was -73.9%.

Take `CSCCC(=O)N(C)CC1CCN(CCc2cccc(C(F)(F)F)c2)CC1`: the “hERG current change (%, negative = inhibition) at 10uM” value is recorded as -64.3%.

With `Cc1cc(C)n(CC(=O)NNC(=O)c2ccc(NC(=O)CC#N)cc2)n1`, the “hERG current change (%, negative = inhibition) at 10uM” value was 5.56%.

With `Cc1nc2ncnn2c(C)c1CCC(=O)N1CCCCC1`, the “hERG current change (%, negative = inhibition) at 10uM” value was found to be -2.79%.

In the case of `Cc1nonc1OCCNc1ccc([N+](=O)[O-])cc1[N+](=O)[O-]`, the “hERG current change (%, negative = inhibition) at 10uM” value was -54.7%.

As for `O=C(CN(C(=O)c1csnn1)c1cccc(Cl)c1)NC1CCCC1`, the “hERG current change (%, negative = inhibition) at 10uM” value is recorded as -2.38%.

For `CCNC(=O)N1CCC(n2nccc2NC(=O)CCOc2ccccc2)CC1`, the “hERG current change (%, negative = inhibition) at 10uM” value is listed as 9.99%.

Regarding `Cc1[nH]c2ccccc2c1SCc1nnc(SCc2ccccc2)n1C`, the “hERG current change (%, negative = inhibition) at 10uM” value is 4.6%.

For `Cc1ccccc1NC(=O)CSc1ccncc1`, the “hERG current change (%, negative = inhibition) at 10uM” value came to -1.94%.

In the case of `O=C(c1cc2c(s1)-c1ccccc1OC2)N1CCN(c2ccccc2)CC1`, the “hERG current change (%, negative = inhibition) at 10uM” value is 8.08%.

In the case of `Cc1ccc(C(=O)NCC(=O)O)o1`, the “hERG current change (%, negative = inhibition) at 10uM” value is reported as -5.14%.

For the compound `Cc1oc(-c2ccc(Cl)cc2)nc1CN1CCC(C(=O)NCc2ccco2)CC1`, the “hERG current change (%, negative = inhibition) at 10uM” value is recorded as -71.2%.

As for `COC(=O)c1ccc(/C=N/OCC(=O)NCc2ccc(F)cc2)cc1`, the “hERG current change (%, negative = inhibition) at 10uM” value is 17.9%.

Regarding `CCCCc1nc(NCc2ccccc2)c(C#N)c2c1COC(C)(C)C2`, the “hERG current change (%, negative = inhibition) at 10uM” value was 12.9%.

Turning to `CCOc1ccc(CNCCN2CCCC2)cc1.O=C(O)C(=O)O`, the “hERG current change (%, negative = inhibition) at 10uM” value was -63.9%.

Regarding `COc1ccc(C(=O)Cc2ccc(OC)c(OC)c2)c(OC)c1`, the “hERG current change (%, negative = inhibition) at 10uM” value is recorded as -0.547%.

As to `O=C(O)C1C2C=CC(C2)C1C(=O)NCc1cccs1` (stereo not drawn), the “hERG current change (%, negative = inhibition) at 10uM” value is 9.44%.

Regarding `CCOC(=O)c1sc2nc(CSc3ccccc3)[nH]c(=O)c2c1C`, the “hERG current change (%, negative = inhibition) at 10uM” value is listed as 3.8%.

Take `CCCCCCn1c(SCCOC)nc2c1c(=O)[nH]c(=O)n2C`: the “hERG current change (%, negative = inhibition) at 10uM” value is recorded as -59.8%.

Consider `COCCNC(=O)c1cccc(OC2CCN(Cc3ccccc3C)CC2)c1`, for which the “hERG current change (%, negative = inhibition) at 10uM” value is 6.34%.

As for `C[C@@H]1O[C@@H](Oc2c(-c3cc(O)c(O)c(O)c3)oc3cc(O)cc(O)c3c2=O)[C@H](O)[C@H](O)[C@H]1O`, the “hERG current change (%, negative = inhibition) at 10uM” value worked out at 4%.

As for `CCOC(=O)c1cc2c(=O)n3ccccc3nc2n(CC2CCCO2)c1=NC(=O)/C=C/c1ccccc1` (stereo not drawn), the “hERG current change (%, negative = inhibition) at 10uM” value is listed as -35.7%.

On to `O=C(Cc1ccccc1)Nc1ccc(C(=O)NCc2ccccc2)cc1`, for which the “hERG current change (%, negative = inhibition) at 10uM” value is reported as 11.2%.

Consider `COc1ccc(S(=O)(=O)N2CCN(Cc3cccc([N+](=O)[O-])c3)CC2)cc1`, for which the “hERG current change (%, negative = inhibition) at 10uM” value is reported as -87.4%.

With `C=CCOc1c(CNc2ccc(S(N)(=O)=O)cc2)cccc1OC`, the “hERG current change (%, negative = inhibition) at 10uM” value amounted to 2.97%.

For `C=CCSc1ncnc2sc(C)c(C)c12`, the “hERG current change (%, negative = inhibition) at 10uM” value is recorded as 9.87%.

As to `COC(c1ccccc1)c1nnc(CCC(=O)NC2C3CC4CC(C3)CC2C4)o1` (stereo not drawn), the “hERG current change (%, negative = inhibition) at 10uM” value was -3.85%.

On to `CCOc1ccc(CCNC(=O)COC(=O)C2CC2)cc1OCC`, for which the “hERG current change (%, negative = inhibition) at 10uM” value came out at 3.41%.

For `COCCn1c(C)nnc1SCC(=O)NNC(=O)c1ccc(Cl)cc1`, the “hERG current change (%, negative = inhibition) at 10uM” value is given as 16.4%.

Consider `O=[N+]([O-])c1ccc(C[n+]2cccc3ccc4cccnc4c32)cc1.[Br-]`, for which the “hERG current change (%, negative = inhibition) at 10uM” value was -62.6%.
